Screens deposited in PubChem BioAssay by several laboratories.
Hits are enriched below; roughly 2% of the tested compounds scored in any of these assays.
Efa HMGR inh = inhibitors of E. faecalis class II HMGR, primary screen, biochemical, Enterococcus faecalis | HMG-CoA reductase (Enterococcus faecalis, mvaE) | purified E. faecalis HMGR, NADPH absorbance 340 nm kinetic | inhibition, % at 10 µM | 190,000 compounds, 0.41% hits | AID 1066, 2008;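 active = inhibition above a set limit, the median over all tested compounds plus 3 SD, cut at about 9.5% in these data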;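 note: enzyme runs in reverse so mevalonate oxidation gives rising NADPH absorbance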
Wee1 degr inh = Wee1 degradation inhibitors, primary screen, cell-based, HeLa, Wee1K328M-luciferase, luminescence | HeLa Luc-Wee1K328M stability; 100% = proteasome inhibitor MG132 effect | 220,000 compounds, 1.2% hits | Wee1-like protein kinase (Homo sapiens), P30291 | reporter increase, % at 5 µM;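 active = activation above the mean of all tested compounds plus 3 SD, set per screening run, cut at about 8.8% in these data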;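 note: cells exposed to compound for 20 h before luminescence read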
Target sequence (P30291 whole entry K328M): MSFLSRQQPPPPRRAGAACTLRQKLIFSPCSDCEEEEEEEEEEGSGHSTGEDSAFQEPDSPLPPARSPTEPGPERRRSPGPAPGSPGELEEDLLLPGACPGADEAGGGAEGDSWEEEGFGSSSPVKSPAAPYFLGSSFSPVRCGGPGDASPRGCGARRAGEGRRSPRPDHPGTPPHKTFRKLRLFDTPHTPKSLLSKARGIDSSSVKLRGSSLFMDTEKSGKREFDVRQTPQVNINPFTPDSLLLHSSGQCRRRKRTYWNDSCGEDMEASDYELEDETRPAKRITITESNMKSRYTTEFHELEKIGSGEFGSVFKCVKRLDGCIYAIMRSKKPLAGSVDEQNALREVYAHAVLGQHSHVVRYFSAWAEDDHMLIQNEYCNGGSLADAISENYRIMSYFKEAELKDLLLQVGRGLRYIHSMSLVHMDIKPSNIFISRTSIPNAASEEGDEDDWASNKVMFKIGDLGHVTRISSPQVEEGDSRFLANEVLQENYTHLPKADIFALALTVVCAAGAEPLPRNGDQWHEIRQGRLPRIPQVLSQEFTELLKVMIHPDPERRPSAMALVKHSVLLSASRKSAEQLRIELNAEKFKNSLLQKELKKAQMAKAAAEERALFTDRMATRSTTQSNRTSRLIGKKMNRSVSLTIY
Arbovirus inh = antivirals against arbovirus infection, primary screen, cell-based, full library, 10K replicate subset. AID 1251, 2008. 200,000 compounds, 0.37% hits. arbovirus infection cell-based antiviral screen. inhibition, % at 10 µM; in the data active = inhibition above about 30%
Hsp70 activator = Hsp70 transcriptional activators, primary screen, cell-based, HeLa, Hsp70 promoter luciferase, luminescence, 10 µM; HeLa Hsp70 promoter luciferase reporter; scaled: vehicle 0, proteasome-inhibitor control 100%; activation, % at 10 µM; 200,000 compounds, 0.04% hits;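 active = activation above the mean across all tested compounds plus 3 SD, cutoff set per campaign, cut at about 5.5% in these data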
PKD1 kinase inh = inhibitors of human PKD1 kinase, biochemical, fluorescence polarization; PKD1 kinase fluorescence polarization assay; Serine/threonine-protein kinase D1 (Homo sapiens), Q15139; AID 797, 2007; 200,000 compounds, 0.056% hits; inhibition, % (test concentration not listed); in the data active = inhibition above about 50%
Hits are given with their value; . = inactive; / = no result given.

SMILES	Efa HMGR inh	Wee1 degr inh	Arbovirus inh	Hsp70 activator	PKD1 kinase inh
CC(C)Oc1ccc(CNC(=S)N/N=C/c2cccnc2)cc1	.	9.2	.	.	.
O=[N+]([O-])c1ccc(N2CCCCCC2)c(S(=O)(=O)N2CCCCC2)c1	.	.	.	.	.
COC(=O)c1ccc(NC(=O)CNC(=O)C2CCCCC2)c(C)c1	.	10	.	.	.
COc1ccc(OC)c(NC(=O)CSc2nncc3ccc(OC)c(OC)c23)c1	/	.	/	/	/
Cc1ccc(C)c(NCC(O)c2ccccc2)c1 (configuration not stated)	.	.	.	.	.
O=CN1N=C(c2ccccc2)CC1c1ccccc1[N+](=O)[O-] (configuration not stated)	.	.	.	.	.
CCOc1cc(/C=N\NC(=O)OC(C)(C)C)ccc1OC(=O)c1ccco1	19	.	.	.	.
Cc1cc(C)c(C(=O)Cn2nc(C(=O)O)c3ccccc3c2=O)cc1C	/	.	/	/	/
COc1ccc(/C=N/NC(=O)c2cc(C3CC3)[nH]n2)cc1OC	/	.	/	/	/
COc1ccc(C(=O)C[n+]2cccc(C)c2C)cc1[N+](=O)[O-]	.	11	.	.	.
O=C(Nc1nc2ccccc2[nH]1)C1CC1	.	.	.	.	.
CCS(=O)(=O)c1ccc(O)c(NC(=O)CC2(CC(=O)O)CCCC2)c1	/	.	/	/	/
COc1ccccc1-c1cc(C(=O)N/N=C/c2cccs2)c2ccccc2n1	.	10	.	.	.
Cc1ccc(C)c(N=C2CCCN2Cc2ccccc2)c1C#N	12.9	.	.	.	.
N#Cc1ccccc1NC(=O)CSC1=Nc2ccccc2C2CC=NN12 (configuration not stated)	.	9.4	.	.	.
O=C1CC(c2ccccc2)CC(O)=C1C=NCc1ccccc1 (configuration not stated)	.	.	.	.	.
COc1ccccc1-c1cc(C(=O)N2CCc3ccccc3C2)c2ccccc2n1	.	.	42	.	.
COc1cccc(CN2CCN(Cc3ccc(C#CC(C)(C)O)s3)CC2CCO)c1 (configuration not stated)	.	10	.	.	.
CSc1cccc(CN2CCN(Cc3ccc(F)c(F)c3)C(CCO)C2)c1 (configuration not stated)	.	.	.	.	.
OC(CNC1CCCCC1)CNC1CCCCC1	.	.	39	.	.
O=C(O)/C=C/C(=O)Nc1ccc2c(c1)C(=O)c1ccccc1C2=O	/	9.9	/	/	/
N#Cc1ccc(NC(=S)NCCN2CCOCC2)cc1	.	.	.	.	.
COc1ccccc1-n1cnnc1SCC(=O)N1CC(=O)Nc2ccccc21	9.6	.	.	.	.
CNc1nc(-c2ccccc2)cc(C)c1S(C)(=O)=O	.	.	.	.	.
O=C1CCCN1CCCNc1ncnc2sccc12	.	.	.	.	.
SMILES	Efa HMGR inh	Wee1 degr inh	Arbovirus inh	Hsp70 activator	PKD1 kinase inh
Cc1c(CN2CCc3c([nH]c4ccccc34)C2C2CCCCC2)cnn1C (configuration not stated)	19	.	.	.	.
COc1ccc(N2CCN(S(=O)(=O)/C=C/c3ccccc3)CC2)cc1	.	9.3	.	.	.
COc1ccc(-c2cc(C(F)(F)F)n3nc(C(=O)NCCCN4CCOCC4)cc3n2)cc1	.	10	.	.	.
Cc1ccc(Nc2nc3ccccc3c(=O)s2)cc1C	.	10	.	.	.
O=C(Oc1ccccc1O)c1cccc2ccccc12	18	.	.	.	.
S=C(NC1CCCCC1)N1CCN(C2CCCCC2)CC1	.	.	.	.	.
CC(C)Oc1cccc(C(=O)C2CCCN(C(=O)c3ccnn3C)C2)c1 (configuration not stated)	.	.	.	.	.
COc1ccc(C(=O)Nc2cc(Cl)ccc2C(=O)O)cc1	.	.	47	.	.
COC(=O)C1=C(C)NC(C)=C(C(=O)OC)C1C1CC=CCC1 (configuration not stated)	15	.	.	.	.
Oc1ccc(Br)cc1-c1nc2cnccn2c1NC1CCCC1	.	.	62	.	.
O=C1CN(Cc2cc(=O)oc3cc4c(cc23)CCC4)CCN1	.	.	.	.	.
COCCN(C(=O)CSc1ncc(C(F)(F)F)cc1Cl)c1c(N)n(Cc2ccccc2)c(=O)[nH]c1=O	.	.	.	.	.
CCCCCC(=O)Nc1c(-c2ccc(OC)cc2)c(=O)c2ccccc2n1C	.	9.9	.	.	.
